# Hits are enriched below; roughly 0.4% of the tested compounds scored in any of these assays.
# UDG counterscr: Primary qHTS assay for inhibitors of Activation Induced Cytidine Deaminase (AID): UDG Counterscreen signal | Uracil-DNA glycosylase | FRET deamination/UDG coupled assay, UDG read, 4 h | Potency, µM (series often up to 115 µM), usual class: inhibitors | actives 0.14% (n = 91,000) | AID 1347430, 2020; further: nearly all actives have a fitted effect of over 65% in size
# AID inhibitor: Primary qHTS assay for inhibitors of Activation Induced Cytidine Deaminase (AID): AID signal | Single-stranded DNA cytosine deaminase (Homo sapiens), Q9GZX7 | Potency, µM (series often up to 115 µM), most hits filed as inhibitors | actives 0.32% (n = 91,000) | AID deamination FRET fluorescence, UDG-coupled, 4 h; further: nearly all actives have a fitted effect of over 25% in size
# Target sequence (Q9GZX7 whole entry, looked up): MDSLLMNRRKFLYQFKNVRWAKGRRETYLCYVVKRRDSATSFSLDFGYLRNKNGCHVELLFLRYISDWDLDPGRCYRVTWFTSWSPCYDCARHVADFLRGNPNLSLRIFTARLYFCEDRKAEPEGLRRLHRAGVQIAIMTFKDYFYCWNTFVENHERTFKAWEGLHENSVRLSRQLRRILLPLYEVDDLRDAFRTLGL
# Numbers stand for hits; . = inactive; ? = inconclusive; ! = a repeat was not active. The call rests on the fitted dose curve; in most records, active means well fitted curve in the direction sought with a large enough effect; inconclusive means small, poorly fitted or top-dose-only effect, or another doubt; inactive means no such curve, though single readings can be large; an effect the other way counts as inactive or inconclusive.
SMILES,UDG counterscr,AID inhibitor
Cc1ccc(Nc2nnc(SCC(=O)c3ccc(Cl)s3)s2)c(C)c1,.,.
O=C(CSc1nccn1-c1cccc(Cl)c1)Nc1cccc(C(F)(F)F)c1,.,32µM
N#C/C(=C/c1ccc(O)cc1)c1nc(C2CC2)cs1,.,.
Cc1nn(C)c2sc(C(=O)N3CCN(S(=O)(=O)c4ccc(F)cc4F)CC3)cc12,.,.
O=C(CSc1nc2ccccc2nc1N1CCCC1)NCc1ccc(F)cc1,.,.
N#Cc1cccc(/C=C/C(=O)c2cccs2)c1,.,.
CCn1cc2nc(SCc3cccc(C(F)(F)F)c3)n(CCc3ccccc3)c(=O)c2n1,.,?
CCn1cc2nc(SCc3ccc(F)cc3)n(CCc3ccccc3)c(=O)c2n1,.,35µM
O=C(Nc1ccc(Cl)cc1Cl)C1CC2CCC1C2 (centres undefined),.,.
Cc1cc(C)cc(NC(=O)Cn2c(=O)c3c(ncn3Cc3ccccc3)n(Cc3ccccc3)c2=O)c1,.,.
O=C(Nc1cc(Cl)ccc1Cl)C1=C(c2ccccc2)S(=O)(=O)CCO1,.,.
Nc1ccccc1C(=O)NCCc1ccccc1,.,.
COc1ccc(N2CCN(C(=O)Cn3ncc4c3-c3cc(C)ccc3OC4)CC2)cc1,.,.
Oc1ccc(NCc2ccccc2OCc2ccccc2)cc1,79µM,32µM
Cc1ccc(NC(=O)c2cccc(NC(=O)NC(C)C)c2)cc1Cl,.,.
COc1cccc(-n2c(SCC(=O)Nc3cccc(C)c3)nc3c([nH]c4ccccc43)c2=O)c1,.,13µM
Cc1cccc(N2CCN(C(=O)c3cc4ccc5cccnc5c4[nH]3)CC2C)c1 (centres undefined),?,35.5µM
CC1(C)CCC2=C(O1)c1ccccc1C(=O)C2=O,.,7.94µM
COc1cc(/C=C(\C#N)c2nc3ccccc3o2)cc(OC)c1OC,.,.
Cc1ccc2c(=O)c(S(=O)(=O)c3ccccc3)cn(CC(=O)Nc3ccc4c(c3)OCCO4)c2n1,.,.
Cc1ccc(-c2noc(CSc3nnc(C4CC4)n3-c3ccccc3)n2)cc1,89.1µM,.
CCOC(=O)c1c(-c2ccc(OC)cc2)oc2ccc(OCc3ccc(F)cc3F)cc12,.,.
Cc1cc(C)cc(CC(CC(=O)O)C(=O)Nc2cccc(C(F)(F)F)c2)c1 (centres undefined),.,.
O=[N+]([O-])c1ccc(N/N=C/c2ccccc2Br)cc1,.,.
CCCNC(=O)CNC(=O)CCc1ncc(-c2ccc(C)cc2)o1,.,.
SMILES,UDG counterscr,AID inhibitor
COc1cc(NC(=O)CC(c2ccc(C)cc2)N2Cc3ccccc3C2=O)cc(OC)c1 (centres undefined),.,45µM
O=C1c2c(O)ccc(O)c2C(=O)c2c(NCCNCCO)ccc(NCCNCCO)c21,40µM,10µM
CC(C)(C)c1ccc(-c2nnc(SCC(=O)N3CCCC3)n2C2CCCC2)cc1,.,.
COc1ccc2cc(CN(C)C(=O)C3CCN(S(=O)(=O)c4ccccc4F)CC3)ccc2c1,.,.
COc1cccc(NC(=O)CSc2nc3c([nH]c4ccccc43)c(=O)n2-c2cccc(Cl)c2)c1,.,.
Cc1ccc(C)c(C(NC(=O)C2CCCCC2)c2cccnc2)c1 (centres undefined),.,.
Cc1ccc(CSc2nnnn2-c2c(C)n(C)n(-c3ccccc3)c2=O)cc1,.,.
COc1cc(C2CC(=O)Nc3n[nH]c(Nc4ccccc4)c32)cc(OC)c1OC (centres undefined),.,.
COCCNC(=O)c1ccc2c(c1)N(Cc1c(F)cccc1Cl)C(=O)c1ccccc1S2,.,.
CCCCCCCCc1ccc(-c2ccc(C(=O)O)cc2)cc1,.,89.1µM!
CS(=O)(=O)c1ccc(F)c(NC(=O)CCCc2cccs2)c1,.,.
COc1ccc(NC(=O)CN(Cc2ccccc2)S(=O)(=O)c2ccc(C)cc2)cc1Cl,89µM,.
Cc1ccccc1C1/C(=C(\O)c2ccccc2F)C(=O)C(=O)N1c1ccc(CC(=O)O)cc1 (centres undefined),.,.
O=C(O)c1c(-c2ccccc2)oc2ccc(OCc3c(F)cccc3Cl)cc12,.,79.4µM
CCn1cc(C(=O)NCCc2ccc(OC)c(OC)c2)c(=O)c2cc(S(=O)(=O)N(C)C3CCCCC3)ccc21,.,16µM
Cc1nnc(SCc2nc(-c3ccc(Cl)cc3)no2)n1-c1ccc(F)cc1,79.4µM,?
O=C1c2ccccc2C(=O)c2c(NCCc3ccc(O)cc3)ccc(NCCc3ccc(O)cc3)c21,.,?
CCCN(CCC)CC(O)Cn1cc(/C=C/C(=O)c2ccc(Br)cc2)c2ccccc21 (centres undefined),.,.
COC(CN(C)C(=S)NCC(=O)O)OC,.,.
Oc1ccc(NCc2ccccc2OCc2ccc(Cl)cc2)cc1,.,32µM
Cn1nc(C(=O)OCC(=O)NC(C)(C)C)c2ccccc2c1=O,.,.
Cc1ccc(S(=O)(=O)N2CCC(C(=O)Nc3nnc(-c4ccc(Cl)cc4)o3)CC2)c(C)c1,.,.
COc1cc(C2CC(=O)Nc3nc(N4CCCCC4)sc32)cc(OC)c1OC (centres undefined),.,35µM
Cc1cccc(OCCCSc2nc(-c3ccc(C(C)(C)C)cc3)nc3cc(=O)[nH]n23)c1C,.,?

# High-throughput results (PubChem BioAssay)
